PubChem BioAssay (NCI)
About 83,000 compounds went through this panel and 20% of them were active in at least one assay; those are over-represented in the sample as a whole.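 Activity criterion: percent growth below 10, measured after cells in 96-well plates were exposed to a single compound concentration for 48 hours.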 Unmarked numbers belong to inactive results. Active and inactive are the calls of the source.

How the values were obtained:
Test in all cases: NCI-60 one-dose screen, 48 h (100 = growth as untreated, 0 = no growth, -100 = all killed)
Conditions in all cases: 10 µM unless noted
RPMI-8226 leukemia = system: RPMI-8226 leukemia
OVCAR-8 ovarian = system: OVCAR-8 ovarian
OVCAR-5 ovarian = system: OVCAR-5 ovarian
OVCAR-4 ovarian = system: OVCAR-4 ovarian
SK-OV-3 ovarian = system: SK-OV-3 ovarian
IGROV1 ovarian = system: IGROV1 ovarian
OVCAR-3 ovarian = system: OVCAR-3 ovarian
HS 578T breast = system: HS 578T breast
NCI/ADR-RES ovarian = system: NCI/ADR-RES ovarian
T-47D breast = system: T-47D breast
BT-549 breast = system: BT-549 breast
MDA-MB-435 melanoma = system: MDA-MB-435 melanoma
SW-620 colon = system: SW-620 colon
MCF7 breast = system: MCF7 breast
HCT-116 colon = system: HCT-116 colon
HCC-2998 colon = system: HCC-2998 colon
KM12 colon = system: KM12 colon

SMILES | growth (RPMI-8226 leukemia) | growth (OVCAR-8 ovarian) | growth (OVCAR-5 ovarian) | growth (OVCAR-4 ovarian) | growth (SK-OV-3 ovarian) | growth (IGROV1 ovarian) | growth (OVCAR-3 ovarian) | growth (HS 578T breast) | growth (NCI/ADR-RES ovarian) | growth (T-47D breast) | growth (BT-549 breast) | growth (MDA-MB-435 melanoma) | growth (SW-620 colon) | growth (MCF7 breast) | growth (HCT-116 colon) | growth (HCC-2998 colon) | growth (KM12 colon)
COc1cc(/C=C/C(=O)/C=C/c2cc3ccc(Cl)cc3[nH]c2=O)ccc1O | 4.64% (active) | 6.97% (active) | 103% | 68% | 105% | 40.7% | 42.4% | 73.8% | 41% | 88.8% | 97.5% | 36% | 29.7% | 57.8% | 2.1% (active) | 86.3% | 81.3%
CC(=O)OC[C@]12CC[C@@H](c3cn(Cc4ccc(Cn5cc([C@@H]6CC[C@]7(COC(C)=O)CC[C@]8(C)[C@H](CC[C@@H]9[C@@]%10(C)CC[C@H](OC(C)=O)C(C)(C)[C@@H]%10CC[C@]98C)[C@@H]67)nn5)cc4)nn3)[C@@H]1[C@H]1CC[C@@H]3[C@@]4(C)CC[C@H](OC(C)=O)C(C)(C)[C@@H]4CC[C@@]3(C)[C@]1(C)CC2 | 108% | 92% | 102% | 109% | 100% | 105% | 97.4% | 97.2% | 102% | 87.1% | 91.4% | 105% | 106% | 92.1% | 109% | 104% | 106%
Cn1c2c(c3ccc(-c4ccn[nH]4)cc3c1=O)C(=O)c1ccccc1-2 | -11.6% (active) | 29.4% | 86% | 74% | 74.2% | 45.6% | 60.3% | 85.8% | 53.2% | 32.2% | 50.5% | 77.6% | 31.1% | 9.04% (active) | 21.9% | 79.8% | 15.7%
C=C1C(=O)O[C@H]2[C@H]1CC/C(COC(=O)CCCCCCC(=O)OC/C1=C/CC[C@@]3(C)O[C@H]3[C@H]3OC(=O)C(=C)[C@@H]3CC1)=C\CC[C@@]1(C)O[C@@H]21 | 2.81% (active) | -18.7% (active) | 61% | 42.3% | 94.6% | 11.2% | -3.87% (active) | 27.2% | 46.6% | -18.1% (active) | 49.4% | 40.4% | 14.8% | 14.8% | -40.6% (active) | 89.3% | 61.5%
CCCS(=O)(=O)Nc1ccc(F)c(C(=O)c2c[nH]c3ncc(-c4ccc(OCCCC5CCCCN5)nc4)cc23)c1F (centres undefined) | 64% | 88.9% | 78.1% | 83.6% | 11.6% | 31.7% | 89.6% | 9.28% (active) | 100% | 17.7% | 57.5% | 25.9% | 116% | 69.4% | 70% | 108% | 103%
Nc1c(C(=O)Nc2ccccn2)sc2nc3c(cc12)C(=O)CCC3 | 38.5% | 64.3% | 46.9% | 56.8% | 40.3% | 51.3% | 3.09% (active) | 1.79% (active) | 21.9% | 33.1% | 53.5% | -42.9% (active) | 23.7% | 22% | 26.3% | 49.3% | 16.3%
C=CCn1c(SCC(=O)Nc2ccc(C(=O)/C=C/c3cc(OC)c(OC)c(OC)c3)cc2)nnc1-c1ccccc1 | 5.73% (active) | 86.8% | 128% | 111% | 110% | 86.9% | 82.3% | 102% | 102% | 78.8% | 95.5% | 50% | 73.2% | 13.6% | 15.8% | 108% | 54.4%
Nc1cc(N)c(S(=O)(=O)O)cc1N=Nc1cc([N+](=O)[O-])ccc1O | 98.8% | 99.5% | 108% | 109% | 93.8% | 106% | 113% | 103% | 106% | 97.2% | 105% | 112% | 108% | 94.7% | 94% | 109% | 106%
CCOC(=O)c1c(C(F)(F)F)n([O-])c2ccc(Cl)cc2[n+]1=O | -69.8% (active) | -42.6% (active) | -27.8% (active) | -35.3% (active) | 66.6% | -30.3% (active) | -70.5% (active) | 13.8% | 8.49% (active) | -53% (active) | -59.6% (active) | -70.1% (active) | -64.7% (active) | -57.6% (active) | -62.8% (active) | -90.8% (active) | -78.5% (active)
COc1ccccc1C(=O)/C=C/c1cc2cccc(OC)c2[nH]c1=O | -14.5% (active) | -5.37% (active) | 13.1% | 15.4% | 16.3% | 2.88% (active) | -9.01% (active) | 39.3% | 3.01% (active) | 11.3% | -3.55% (active) | 6.42% (active) | -6.28% (active) | 13.4% | -15% (active) | -84.7% (active) | -49.1% (active)
CCCCCCN1C(=O)CN=C1Nc1ccc2cc3ccc(NC4=NCC(=O)N4CCCCCC)cc3nc2c1 | -22.6% (active) | 73.9% | 75% | 55.6% | 103% | 53.7% | -35.9% (active) | 56.6% | 81.3% | 32.9% | 78.1% | 55.3% | -51.6% (active) | 0.96% (active) | 20.1% | 47.2% | 31.1%
COC(=O)c1cncc(C(=O)Nc2ccc(-n3cnc4ccccc43)cc2)c1 | 74.5% | 97.2% | 101% | 107% | 108% | 90.5% | 108% | 107% | 94.9% | 74.8% | 96.1% | 105% | 112% | 84.7% | 103% | 116% | 88.4%
O=c1c2ccccc2oc2ccc(OCCCCCN3CCCCCC3)cc12 | 57.3% | 75.5% | 92% | 73.1% | 93.5% | 77.2% | 87.1% | 88.8% | 77.8% | 58.8% | 78.5% | 73.8% | 77.7% | 68.2% | 58.4% | 84.6% | 68.6%
Nc1c(C(=O)Nc2cccc3ccccc23)sc2nc3c(cc12)COCC3 | 59.6% | 57.9% | 87.9% | 73.4% | 38.6% | 49.1% | 19.8% | 35.8% | 26.8% | 57.1% | 51.3% | -1.93% (active) | 24.9% | 18.7% | 26.3% | 85.5% | 40.7%
COc1ccc(/C=C/C(=O)C(CC2CCC2)C(=O)/C=C/c2ccc(OC)c(OC)c2)cc1OC | -7.68% (active) | 3.28% (active) | -12.9% (active) | 35.2% | 16.2% | -17.1% (active) | -33.2% (active) | 25.4% | 3.14% (active) | -5.5% (active) | -23.5% (active) | -11.5% (active) | -26.3% (active) | 6.93% (active) | -75.8% (active) | -80.6% (active) | -33.5% (active)
C=CCn1c(SCC(=O)Nc2ccc(C(=O)/C=C/c3ccc(Cl)cc3)cc2)nnc1-c1cc(OC)c(OC)c(OC)c1 | 28.7% | 91.6% | 116% | 87.9% | 109% | 99.5% | 91.9% | 87.8% | 95.5% | 78.9% | 94% | 93.2% | 98.2% | 41% | 6.42% (active) | 106% | 93.3%
COc1ccc(C(=S)c2cc(OC)c(OC)c(OC)c2)cc1OC(=O)CCl | 26.9% | 14.4% | 66.9% | 52.9% | 25.3% | 24.4% | 8.17% (active) | 37.8% | 7.4% (active) | 62.6% | 12.1% | -8.11% (active) | 29.5% | 15% | 9.73% (active) | 31.2% | 13.9%
